Where “and” joins values, the source holds several entries; their conditions need not be identical. Identical values can stand only once. Records with an inconclusive call do not appear. Calls of active or inactive are those of the source. Calls follow the shape of the full dose curve.

Bile acid receptor (Homo sapiens), sequence (Q96RI1 whole entry, looked up): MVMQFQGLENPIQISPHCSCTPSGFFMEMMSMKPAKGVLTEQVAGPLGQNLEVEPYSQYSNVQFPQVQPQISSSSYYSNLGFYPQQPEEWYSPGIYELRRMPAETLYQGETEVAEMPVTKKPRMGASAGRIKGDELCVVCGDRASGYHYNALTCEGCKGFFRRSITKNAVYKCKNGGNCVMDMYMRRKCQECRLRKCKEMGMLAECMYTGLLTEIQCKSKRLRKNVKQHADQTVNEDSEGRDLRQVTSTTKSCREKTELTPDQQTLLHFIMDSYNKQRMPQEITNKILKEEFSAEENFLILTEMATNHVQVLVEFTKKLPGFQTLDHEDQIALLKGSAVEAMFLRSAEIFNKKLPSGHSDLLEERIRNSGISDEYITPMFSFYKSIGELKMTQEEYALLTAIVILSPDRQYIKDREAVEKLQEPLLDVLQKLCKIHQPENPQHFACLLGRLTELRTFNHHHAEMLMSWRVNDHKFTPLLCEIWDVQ
Peroxisome proliferator-activated receptor delta (Homo sapiens), sequence (Q03181 whole entry, looked up): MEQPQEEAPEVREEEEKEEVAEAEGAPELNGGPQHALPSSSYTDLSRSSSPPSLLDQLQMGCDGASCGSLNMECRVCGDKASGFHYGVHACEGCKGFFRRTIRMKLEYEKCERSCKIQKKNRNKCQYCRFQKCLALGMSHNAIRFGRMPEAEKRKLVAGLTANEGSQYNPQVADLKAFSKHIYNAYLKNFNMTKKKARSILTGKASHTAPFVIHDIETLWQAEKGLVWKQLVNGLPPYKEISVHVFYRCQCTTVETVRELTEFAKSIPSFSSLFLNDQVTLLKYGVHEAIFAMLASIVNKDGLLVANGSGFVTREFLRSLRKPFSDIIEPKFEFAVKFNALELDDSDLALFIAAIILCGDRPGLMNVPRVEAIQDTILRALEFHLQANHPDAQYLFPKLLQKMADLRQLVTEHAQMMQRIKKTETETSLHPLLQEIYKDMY

The target of the first assay is Bile acid receptor (Homo sapiens) (UniProt Q96RI1). As to the kind of experiment: qHTS assay for small molecule agonists of farnesoid X receptor signaling (AID 588527).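 Also: 0% = vehicle basal and 100% = reference agonist.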 The note with it: HEK293T FXR-UAS-bla, beta-lactamase ratio, 16 h; activation: hits give high values. A digest of the protocol:
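FXR-UAS-bla HEK293T cells (10% dialyzed FBS) preincubated 5-7 h at 37 C, then compounds at up to 92 uM for 16 h at 37 C. CCF4 beta-lactamase read-out after 2 h RT. Normalized to chenodeoxycholic acid (100 uM) and DMSO; Hill fit gave EC50 and efficacy.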
Take `CCCC[O][Al]([O]CCCC)[O]CCCC`: the activation was 1.48% (inactive).
On to `Cc1cc(C)cc([N+](=O)[O-])c1`, for which the activation was -0.797% (inactive).
As for `NNS(=O)(=O)c1ccc(Oc2ccc(S(=O)(=O)NN)cc2)cc1`, the activation is -0.0085% (inactive).
As for `FC(F)(F)c1cccc(Cl)c1`, the activation is -1.67% (inactive).
Same read-out and setting: the same measure for `Cc1ccc(C)o1`: 1.14% (inactive).
For the compound `CCCCC(C=O)CC` (stereo not given), the activation is -2.35% (inactive).
In the case of `CCC(C)=O`, the activation is -0.657% (inactive).
For the compound `CCC1CO1` (stereo not given), the activation was -1.53% (inactive).
Take `N[C@@H](Cc1ccccc1)C(=O)O`: the activation was 1.47% (inactive).
On to `CNc1ccc(O)cc1`, for which the activation was 3.85% (inactive).
Turning to `CC(C=O)Cc1ccc(C(C)(C)C)cc1` (stereo not given), the activation is 0.434% (inactive) and 1.86% (inactive).
Regarding `Cc1ccc(CO)cc1`, the activation is -3.46% (inactive).
Regarding `C(=C/c1ccccc1)/c1ccccc1`, the activation was -2.54% (inactive).
On the same count and under the same terms, the same measure for `C=Cc1ccc(C=C)cc1`: -3.75% (inactive); for `CCOC(C)(C)C`: 2.11% (inactive).
`Nc1cccc2c(=O)[nH][nH]c(=O)c12`: the activation is 1.93% (inactive).
Same read-out and setting: the same measure for `CC(=O)CC(C)C`: -0.151% (inactive); for `CCO`: -3.44% (inactive); for `O=C1CCC(=O)O1`: -2.49% (inactive).
Turning to `CC(=O)Nc1cccc(N)c1`, the activation is -3.44% (inactive).
Take `CCC(C)OC(=O)N1CCCCC1CCO` (stereo not given): the activation was 1.43% (inactive).
With `CCC(O)C(C)(C)C` (stereo not given), the activation is 0.367% (inactive).
Consider `CCCCCCCCCCCCCCN`, for which the activation is 2.17% (inactive).
In the case of `CC(C)O`, the activation is -0.657% (inactive).
`Cc1ccc2c(c1[N+](=O)[O-])C(=O)c1ccccc1C2=O`: the activation was -4.5% (inactive).
Same read-out and setting: the result for `OCC(O)CO` reads -1.04% (inactive) and -2.12% (inactive); that for `O=C(O)C(Oc1ccc(Cl)cc1)Oc1ccc(Cl)cc1`, -1.96% (inactive); that for `Nc1ccccc1[N+](=O)[O-]`, -3.44% (inactive).
As to `C=C(C)C(=O)OCCCCCC`, the activation is -1.11% (inactive).
For the compound `O=C(O)C(c1ccc(Cl)cc1)c1ccc(Cl)cc1`, the activation is -2.74% (inactive).
For `CCCCOC(=O)[C@@H](C)Oc1ccc(Oc2ccc(C(F)(F)F)cn2)cc1`, the activation is -2.63% (inactive).
Regarding `Oc1cccc(Nc2ccccc2)c1`, the activation is 0.64% (inactive).
On the same count and under the same terms, the result for `Nc1nc(-c2ccccc2)cs1` reads 2.42% (inactive); that for `COc1cccc2sc(N)nc12`, -1.11% (inactive); that for `COC(=O)CCSCCC(=O)OC`, -4.49% (inactive).
Still for that read-out and setting: the same measure for `O=[N+]([O-])c1ccc(CCO)cc1`: -0.12% (inactive).
As for `CCCCCCC(O)CCCCCCCCCCC(=O)O` (stereo not given), the activation is 3.12% (inactive).
As for `c1ccc(COCc2ccccc2)cc1`, the activation was -1.69% (inactive).
With `O=C(O)CCCCCCCCCCC(=O)O`, the activation was -2.26% (inactive).
As for `NC=O`, the activation is -0.541% (inactive).

The next assay addresses Peroxisome proliferator-activated receptor delta (Homo sapiens) (UniProt Q03181). As to the kind of experiment: qHTS assay for small molecule agonists of peroxisome proliferator-activated receptor delta signaling (AID 588534).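 Also: 0% = DMSO basal wells and 100% = positive control agonist at 10 µM.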 The settings on record: HEK293T PPARdelta-UAS-bla, beta-lactamase ratio, 18 h; series mostly up to 76.7 µM. The procedure, abridged:
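Fluorescence from CCF4 substrate cleavage by beta-lactamase reporter, read 2 hrs at RT, measured agonist activity. Compounds were tested with 18 hrs exposure at 37 C. Concentration-response data fitted to Hill equation.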
On the technique in general: In qHTS, concentration-response curves come from the screen itself.
In the case of `CCCC[O][Al]([O]CCCC)[O]CCCC`, the result was inactive.
On the same count and under the same terms, the same measure for `Cc1cc(C)cc([N+](=O)[O-])c1`: “inactive”.
For the compound `NNS(=O)(=O)c1ccc(Oc2ccc(S(=O)(=O)NN)cc2)cc1`, the outcome was inactive.
For `FC(F)(F)c1cccc(Cl)c1`, the outcome was inactive.
Regarding `Cc1ccc(C)o1`, the outcome was inactive.
With `CCCCC(C=O)CC` (stereo not given), the outcome was inactive.
On the same count and under the same terms, the result for `CCC(C)=O` reads “inactive”; that for `CCC1CO1` (stereo not given), “inactive”; that for `N[C@@H](Cc1ccccc1)C(=O)O`, “inactive”.
As for `CNc1ccc(O)cc1`, the outcome was inactive.
On the same count and under the same terms, the result for `CC(C=O)Cc1ccc(C(C)(C)C)cc1` (stereo not given) reads “inactive”; that for `Cc1ccc(CO)cc1`, “inactive”.
Consider `C(=C/c1ccccc1)/c1ccccc1`, for which the outcome was inactive.
In the case of `C=Cc1ccc(C=C)cc1`, the result was inactive.
Same read-out and setting: the same measure for `CCOC(C)(C)C`: “inactive”; for `Nc1cccc2c(=O)[nH][nH]c(=O)c12`: “inactive”.
For `CC(=O)CC(C)C`, the result was inactive.
Same read-out and setting: the result for `CCO` reads “inactive”.
As to `O=C1CCC(=O)O1`, the outcome was inactive.
As for `CC(=O)Nc1cccc(N)c1`, the outcome was inactive.
With `CCC(C)OC(=O)N1CCCCC1CCO` (stereo not given), the result was inactive.
For `CCC(O)C(C)(C)C` (stereo not given), the outcome was inactive.
On the same count and under the same terms, the same measure for `CCCCCCCCCCCCCCN`: “inactive”; for `CC(C)O`: “inactive”; for `Cc1ccc2c(c1[N+](=O)[O-])C(=O)c1ccccc1C2=O`: “inactive”.
The same measure, in the same setting: the result for `OCC(O)CO` reads “inactive”.
`O=C(O)C(Oc1ccc(Cl)cc1)Oc1ccc(Cl)cc1`: the outcome was inactive.
Regarding `Nc1ccccc1[N+](=O)[O-]`, the outcome was inactive.
Turning to `C=C(C)C(=O)OCCCCCC`, the outcome was inactive.
Turning to `O=C(O)C(c1ccc(Cl)cc1)c1ccc(Cl)cc1`, the outcome was inactive.
On to `CCCCOC(=O)[C@@H](C)Oc1ccc(Oc2ccc(C(F)(F)F)cn2)cc1`, for which the outcome was inactive.
Same read-out and setting: the result for `Oc1cccc(Nc2ccccc2)c1` reads “inactive”; that for `Nc1nc(-c2ccccc2)cs1`, “inactive”.
Regarding `COc1cccc2sc(N)nc12`, the result was inactive.
As to `COC(=O)CCSCCC(=O)OC`, the result was inactive.
Regarding `O=[N+]([O-])c1ccc(CCO)cc1`, the result was inactive.
Consider `CCCCCCC(O)CCCCCCCCCCC(=O)O` (stereo not given), for which the result was inactive.
On to `c1ccc(COCc2ccccc2)cc1`, for which the outcome was inactive.
For the compound `O=C(O)CCCCCCCCCCC(=O)O`, the outcome was inactive.
Regarding `NC=O`, the outcome was inactive.

The values are drawn from PubChem BioAssay (NCATS).
